# PK Bst = alters activity of Bacillus stearothermophilus pyruvate kinase; purified pyruvate kinase, luminescence ATP production; ribose 5-phosphate activator present at AC10; Potency, µM; 51,000 compounds, 1.2% hits; AID 361; in the data active = potency below about 11 µM; inconclusive = mostly about 12 µM to 25 µM;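 the screen sought inhibitors and activators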;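 note: scaled between full activation by ribose 5 phosphate and full inhibition by luteolin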
# Luciferase inh = inhibitors of firefly luciferase. P08659. purified firefly luciferase, luminescence, 8 min. Potency, µM (top dose mostly 57.1 µM), without a hit: at the top dose activity change, negative = inhibition, most hits filed as inhibitors. 72,000 compounds, 2.2% hits; active = well fitted inhibition curve with a large enough effect; inconclusive = small, poorly fitted or top-dose-only effect; note: nearly all actives have a fitted effect of over 40% in size
# Target sequence (P08659 whole entry, looked up): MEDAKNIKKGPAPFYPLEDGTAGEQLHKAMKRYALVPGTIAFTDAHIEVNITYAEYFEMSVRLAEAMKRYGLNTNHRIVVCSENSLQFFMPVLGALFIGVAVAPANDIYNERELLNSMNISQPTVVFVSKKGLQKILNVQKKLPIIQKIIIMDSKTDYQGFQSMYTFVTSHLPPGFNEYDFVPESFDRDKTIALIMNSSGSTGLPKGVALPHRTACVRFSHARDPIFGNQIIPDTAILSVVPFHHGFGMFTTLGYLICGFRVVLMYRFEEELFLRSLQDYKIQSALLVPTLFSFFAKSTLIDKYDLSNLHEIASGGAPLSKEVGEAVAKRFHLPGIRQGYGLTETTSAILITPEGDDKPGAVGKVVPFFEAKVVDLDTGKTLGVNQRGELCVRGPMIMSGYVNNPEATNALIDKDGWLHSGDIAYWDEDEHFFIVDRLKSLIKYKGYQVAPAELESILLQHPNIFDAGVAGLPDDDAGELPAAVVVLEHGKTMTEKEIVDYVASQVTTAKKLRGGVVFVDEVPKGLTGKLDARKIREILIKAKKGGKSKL
#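 Substrate buffer containing 10 uM ATP (pH 7.2 imidazole, Mg2+, KCl, detergent, BSA) is dispensed, compound pinned in, then luciferase/luciferin detector mix added. After 8 min at ambient temperature, light output is measured.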
# * marks the source's active call; other numbers are inactive results; i = inactive; ? = inconclusive; / = no result shown; [ ] = remark or other dose. An excerpt weighted towards active compounds, which were near 2.5% of everything screened. Unless noted, % is set by controls: 0 for no effect and ±100 for the full control effect; potency is the fitted concentration of half-maximal effect.
SMILES,PK Bst,Luciferase inh
Nc1ncnc2nn([C@H]3O[C@@H](CO)[C@@H](O)[C@H]3O)nc12,/,2%[11.4 µM]
O=C(O)[C@H](Cc1cc(I)c(O)c(I)c1)C1CCCCC1,/,1%[11.4 µM]
O=C(COc1ccccc1O)c1cccs1,>57,2%
COC(=O)[C@@H]1CC[C@H](C)[C@@H](c2ccc(C)cc2)N1C(=O)c1ccc(/C=N\OC[C@@H](C)[C@H](OCc2ccccc2)C(C)C)cc1,/,0%[11.4 µM]
COCCn1c(=O)c(-c2ccc(Cl)cc2)nc2cnc(N(C)C)nc21,/,-8%[11.4 µM]
NCCOc1ccccn1,/,3%[11.4 µM]
O=C(/C=C\c1ccc(O)cc1)c1ccc(O)cc1O,/,25µM*
CCNc1nc(N)c(C(=O)c2ccc(Cl)s2)s1,2.2*,?
O=c1cc(-c2ccccc2)[nH]n1-c1nc2ccccc2[nH]1,/,-21%
O=C(O)[C@@H]1[C@@H](C(=O)NCc2ccncc2)[C@@H]2C=C[C@@H]1O2,/,3%[11.4 µM]
Cc1cccc(-n2ncc3c(NCc4ccc5c(c4)OCO5)ncnc32)c1,>57,-1%
O=c1c(-c2ccc(F)cc2)nc2cnc(N3CCNCC3)nc2n1-c1ccccc1,/,-2%[11.4 µM]
O=C(O)CCCCCC[C@@H]1C(=O)NC(=O)N1CC[C@@H](O)C1CCCCC1,/,-3%
Cn1c(=O)c2c(nc(/C=C\c3cccc(Cl)c3)n2C)n(C)c1=O,/,2%
Clc1ccc(CSc2ncn[nH]2)cc1,/,-1%
COc1ccccc1Nc1ncnc2c1cnn2-c1cccc(C)c1,/,-10%[25.5 µM]
CCCn1nnc(NC(=O)c2ccco2)n1,>57,-5%
Cn1c(NCc2ccccc2Cl)nc2ccccc21,/,13µM*
CCn1nc(NC(=O)c2cccnc2)c2cc3ccccc3nc21,>26,-2%[25.5 µM]
Cc1ccc(NC2=Nc3ccccc3CS2)cc1,4.1*,4µM*
CC(=O)OC[C@H]1O[C@@H](O/N=C(\C)CCN2CCc3nc(-c4ccccc4)c(-c4ccccc4)cc3C2)[C@H](OC(C)=O)[C@@H](OC(C)=O)[C@H]1OC(C)=O,/,0%[11.4 µM]
O=C(/C=C\Nc1ccccn1)c1ccc(Cl)cc1,/,1.3µM*
CCN1C(=O)[C@@H]2[C@H]3C(=CC[C@H]2C1=O)C(=O)[C@H]1OC1[C@H]3O (stereo not given in full),/,-3%[11.4 µM]
CC(C)CO/N=C1/C[C@@H](O)[C@@H](O)[C@@H]2[C@@H]3C(=O)N(Cc4ccc5c(c4)OCO5)C(=O)[C@H]3CC[C@@H]12,/,-2%[11.4 µM]
Cc1nn(-c2nc3ccccc3s2)c(N)c1-c1ccc(Cl)cc1,7.8*,-17%
SMILES,PK Bst,Luciferase inh
Cc1c(NC(=O)CN2c3cccc4cccc(c34)S2(=O)=O)c(=O)n(-c2ccccc2)n1C,11*,-1%
Cc1ccc2c(Cl)cc(Cl)c(OCC(=O)NC(=O)NCc3ccco3)c2n1,3.1*,-32%
Cc1ccc(-n2ncc3c(N4CCN(c5ccccc5)CC4)ncnc32)c(C)c1,>26,-1%[25.5 µM]
CC1N(C)c2cc(NC(=O)c3ccco3)ccc2C1(C)C (stereo not given),/,16µM*
C[C@@]12CCC(=O)C=C1CC[C@H]1[C@@H]2[C@@H](O)C[C@]2(C)[C@@H]1CC[C@@]2(O)C(=O)COC(=O)C1CCCC1,/,2%[11.4 µM]
COC(=O)c1ccc(NC(=O)Nc2ccc(F)cc2)cc1,i,20µM*
COc1ccc(-c2cc([C@H](O)[C@@H]3CCCCN3)c3ccccc3n2)cc1,/,-6%[11.4 µM]
COc1ccccc1NC(=O)Cn1nnc(C(=O)Nc2ccccc2)c1N,>57,-3%
Clc1ccc(OCc2nc(-c3ccncc3)no2)c(Br)c1,/,7.9µM*
COc1ccc(NC(=O)Nc2ccc3nccnc3c2)cc1,/,6.3µM*
CCC(=O)c1ccc(OCC(=O)O)cc1,>57,-5%
CCCC(=O)Nc1ccc(NC(=O)c2ccccn2)cn1,/,20µM*
O=C(c1cc2c(s1)-c1ccccc1OC2)N1CCN(c2ccccn2)CC1,/,1%
CN(C)C(=O)C1CCN(Cc2c[nH]c3ccccc23)CC1,/,6%[11.4 µM]
Nc1nc(N)c2[nH]cnc2n1 (tested in a mixture with another compound),/,0%[11.4 µM]
COc1ccc(C(=O)/C=C/Nc2cc(C)on2)cc1,/,3.2µM*
NCc1ccc(C(=O)O)cc1,/,1%[11.4 µM]
COc1ccc(CNC(=O)c2ccc3nccnc3c2)cc1,/,3%
CCOC(=O)N1CCN(c2cc(NCCC(=O)O)c3c4c(onc24)-c2ccccc2C3=O)CC1,i,?
O=C(Oc1cccnc1)c1ccco1,>26,0%[25.5 µM]
CC(C)(C)NC(=O)[C@@H]1C[C@H]2CCCC[C@@H]2CN1C[C@H](O)[C@H](Cc1ccccc1)NC(=O)[C@@H](CC(N)=O)NC(=O)c1ccc2ccccc2n1,/,4%[25.5 µM]
O=C(O)CCCNc1cc(N2CCC3(CC2)OCCO3)c2noc3c2c1C(=O)c1ccccc1-3,i,25µM*
COc1cc(C(=O)OC(C)C(=O)N2CCc3ccccc3C2)ccc1OCC(=O)N1CCOCC1 (stereo not given),11*,-2%
COc1ccc(NC(=O)Nc2ccc(N(C)C)cc2)cc1,/,13µM*
CCn1ncc(Br)c1C(=O)Nc1ccc(Cl)cn1,>57,1%
SMILES,PK Bst,Luciferase inh
CN1[C@H](CC(=O)c2ccccc2)CCC[C@H]1C[C@@H](O)c1ccccc1,/,2%[11.4 µM]
Clc1ccc(Br)cc1-c1nc(-c2ccncc2)no1,>57,0%
CCC(=O)Oc1ccc(C(CC)C(CC)c2ccc(OC(=O)CC)cc2)cc1 (stereo not given),>26,0%[25.5 µM]
C=CCNc1ncnc2c1cnn2-c1cccc(C)c1,/,10µM*
COc1ccc2nc3oc(C(=O)N4CCCCC4)cc3cc2c1,?,13µM*
COc1cccc2c1[C@H](CO)N1[C@H](C#N)[C@@H]3C[C@H](C(=O)O)[C@@H]([C@@H]1C2)N3C,/,0%[11.4 µM]
O=c1c2c3c(sc2ncn1/N=C/c1ccco1)CCCC3,/,-19%
C[C@H](CCC(=O)NN)[C@@H]1CC[C@@H]2[C@H]3CC[C@H]4C[C@@H](O)CC[C@@]4(C)[C@@H]3CC[C@]21C,/,-1%[11.4 µM]
OC(c1ccc2c(c1)OCO2)c1nccc2ccccc12 (stereo not given),/,6%
CCOC(=O)c1c(C)n(C)c2ccc(O)c(CN(C)C)c12,>57,-2%
Cc1ccc2nc(-c3ccc4c(c3)OCCO4)cc(C(=O)O)c2c1,?,13µM*
O=C1C[C@@H](O)[C@@H](O)[C@H]2[C@@H]3C(=O)N(C4CCCCC4)C(=O)[C@@H]3CC[C@H]12,/,1%[11.4 µM]
NC[C@@H](O)CSCc1ccc(Cl)cc1,/,1%[11.4 µM]
O=C(O)c1cc(-c2cccs2)nc2cc3c(cc12)OCCO3,/,16µM*
CCc1cc2c(=O)c(-c3ccc4c(c3)OCCO4)coc2cc1OC(=O)c1ccco1,i,-18%
C/C(CCN1CCCc2nc(C)c(C)cc21)=N\O[C@@H](C)c1cn([C@@H]2COC[C@@H]2O)nn1,/,0%[11.4 µM]
COc1ccc(-c2nc3cnc(OC)nc3n(-c3ccc(OC)cc3)c2=O)cc1,/,0%[11.4 µM]
COC(=O)c1c(-c2ccc(F)cc2)csc1NC(=O)c1ccco1,/,13µM*
CSc1ncnc2c1ncn2[C@@H]1O[C@@H](CO)[C@H](O)O[C@@H]1O,/,2%[11.4 µM]
Cc1nn(-c2nc3ccccc3s2)c(N)c1Sc1ccc(F)cc1,>57,1%
O=C(Nc1nc2ccccc2[nH]1)C1CCCO1 (stereo not given),/,-12%
NC(=O)c1ccccc1N/C=C/C(=O)c1ccccc1,2.5*,3.2µM*
CN[C@@H](c1ccncc1)[C@@H](NC)c1ccncc1,/,1%[11.4 µM]
O=C(Nc1ccc(C(=O)Nc2ccc(C(=O)Nc3ccc(S(=O)(=O)O)c4cc(S(=O)(=O)O)cc(S(=O)(=O)O)c34)cc2)cc1)Nc1ccc(C(=O)Nc2ccc(C(=O)Nc3ccc(S(=O)(=O)O)c4cc(S(=O)(=O)O)cc(S(=O)(=O)O)c34)cc2)cc1,/,2%
CN(C)CCCN(C(=O)c1cccs1)c1nc(-c2ccccc2)cs1,/,0%
SMILES,PK Bst,Luciferase inh
O=C(/C=C/Nc1ccc(F)c(Cl)c1)c1ccco1,i,16µM*
CCOc1ncccc1C(=O)Nc1ccc(Cl)cc1,3.8*,0%
CN1CCN(c2ccc(C(=O)c3ccc(F)cc3)cc2)CC1,/,25µM*
Cc1ccc(C(=O)Nc2cccc(C(=O)O)c2)cc1S(=O)(=O)N1CCCCC1,/,13µM*
O[Si@](CCCN1CCCCC1)(c1ccc(F)cc1)C1CCCCC1,/,3%
COc1ccc(-c2csc(NCc3ccco3)n2)cc1C,/,7.9µM*
COCC(=O)Nc1nc2ccc(C)cc2s1,i,20µM*
C=C[C@@]1(C)C=C2CC[C@@H]3[C@](C)(CCC[C@@]3(C)C(=O)O)[C@H]2CC1,/,4%[11.4 µM]
